In the library only some 1.6% were active in any assay of this set; here they are far more common.
KCNQ2 block: blocks the rat KCNQ2 potassium channel; O88943; CHO-K1 KCNQ2, FluxOR thallium flux, 20 min; hits give low values; B-score at 10 µM; hit rate 1.1% among 310,000; AID 2156;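 active means fluorescence ratio B-score at most minus 3 library SDs, with starting brightness B-score within 2 library SDs, cut at about -5.5 in these data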
KCNQ2 pot: KCNQ2 (rat) channel potentiation; O88943; CHO-K1 KCNQ2, FluxOR thallium flux fluorescence; hits give high values; B-score at 10 µM; hit rate 0.54% among 310,000;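 active means fluorescence ratio B-score at least 3 SD of library B-scores, with initial fluorescence B-score within 3 of them, cut at about 5.3 in these data; same plate scores as AID 2156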;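 further: B-score of peak minus minimum over baseline fluorescence ratio after K+ and Tl+ stimulus; positive B-score means potentiation of KCNQ2 with more thallium influx and brighter signal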
Hits are given with their value.

How did O=C(NN=C(Cc1ccccc1)Cc1ccccc1)c1ccc(F)cc1 do in these assays?
KCNQ2 block: -5.62; KCNQ2 pot: inactive

Results for CCOc1ccccc1NC(=O)c1ccc2c(c1)C(=O)N(CC(C)C)C2=O ?
KCNQ2 block: inactive; KCNQ2 pot: inactive

Results for CCCCn1cnc2c1c(=O)n(CC(=O)c1cc(C)n(C)c1C)c(=O)n2CC(C)C ?
KCNQ2 block: inactive; KCNQ2 pot: inactive

Results for C/C(=C\c1ccccc1)C(=O)N1CCN(c2cccc(C(F)(F)F)c2)CC1 ?
KCNQ2 block: -6.2; KCNQ2 pot: inactive

What do the screens show for `CCc1ccc(CN(C)C(=O)c2cc(=O)c3ccccc3o2)cc1`?
KCNQ2 block: inactive

What do the screens show for `CCOc1cc(C#N)c(NC(=O)c2ccnn2C)cc1OCC`?
KCNQ2 block: inactive; KCNQ2 pot: inactive

How did CCCCCCC(O)(c1ccccc1)C(CN1CCOCC1)c1ccccc1 (configuration not stated) do in these assays?
KCNQ2 block: inactive; KCNQ2 pot: inactive

How did CN(Cc1ccccc1)c1nc2c(c(=O)n(C)c(=O)n2C)n1CCCc1ccccc1 do in these assays?
KCNQ2 block: -7.89; KCNQ2 pot: inactive

Results for CC(C)=CC(=O)Nc1ccc(OCc2ccccc2)cc1 ?
KCNQ2 block: inactive; KCNQ2 pot: 7.6

How did Cc1cc(OCC(=O)Nc2ccc3oc(=O)ccc3c2)ccc1Cl do in these assays?
KCNQ2 block: inactive

What do the screens show for `NNC(=S)NCCc1ccccc1`?
KCNQ2 block: inactive

Results for O=C(O)c1ccccc1N/N=C/C1=C(N2CCOCC2)C(=C\c2ccccc2)/CC1 ?
KCNQ2 block: inactive

Results for COc1cccc(-n2c(CN3CCN(c4ccc(C)cc4)C(C)C3)nc3ccc([N+](=O)[O-])cc3c2=O)c1 (configuration not stated) ?
KCNQ2 block: inactive

How did Cc1ccc(C)c(CSC2=NCCN2S(=O)(=O)c2ccccc2)c1 do in these assays?
KCNQ2 block: -6.3; KCNQ2 pot: inactive

What do the screens show for `C=C(C)c1cccc(C(C)(C)NC(=O)Nc2ccccc2OCC)c1`?
KCNQ2 block: inactive; KCNQ2 pot: 8.73

What do the screens show for `COc1ccc2nc(N=NC3=C(O)CC(C)(C)CC3=O)sc2c1`?
KCNQ2 block: inactive; KCNQ2 pot: inactive

What do the screens show for `Cc1ccc(C(=O)c2ccc(C)cc2)cc1`?
KCNQ2 block: inactive

How did CC1=NN(c2ccccc2)C(=O)/C1=C/c1ccc(-c2ccc(C)c(C(=O)O)c2)o1 do in these assays?
KCNQ2 block: inactive; KCNQ2 pot: 6.84

What do the screens show for `CCCC[C@@H]1CNC(=O)C(=O)N1CCCc1cc(OC)c(OC)c(OC)c1`?
KCNQ2 block: inactive; KCNQ2 pot: inactive

How did CC1CCN(c2c(NCc3ccc(C(=O)NCc4ccco4)cc3)c(=O)c2=O)CC1 do in these assays?
KCNQ2 block: inactive

How did Cc1ccccc1C(=O)N(C)Cc1ccccc1 do in these assays?
KCNQ2 block: inactive

Results for CCN(CCNC(=O)C1CCCN(Cc2nc(-c3ccc(OC)cc3)oc2C)C1)c1ccccc1 (configuration not stated) ?
KCNQ2 block: -8.7; KCNQ2 pot: inactive

What do the screens show for `COc1ccc(N(C(=O)c2snc(C(N)=O)c2N)C(C(=O)NC2CCCC2)c2cccs2)c(OC)c1` (configuration not stated)?
KCNQ2 block: -8; KCNQ2 pot: inactive

How did O=C(OC(C(=O)Nc1cc(Cl)cc(Cl)c1)c1ccccc1)C1=COCCO1 (configuration not stated) do in these assays?
KCNQ2 block: inactive

Results for O=C(Nc1ccc(Oc2ccc(NC(=O)c3ccco3)c(NC(=O)c3ccco3)c2)cc1)c1ccco1 ?
KCNQ2 block: inactive; KCNQ2 pot: inactive

Results for COc1ccc(-c2cc(C(F)(F)F)n3nc(C(=O)NCc4ccco4)cc3n2)cc1OC ?
KCNQ2 block: -5.6; KCNQ2 pot: inactive

How did Cc1nc2c(sc(=S)n2Cc2ccco2)c(=O)n1CC(=O)Nc1ccccc1Cl do in these assays?
KCNQ2 block: inactive; KCNQ2 pot: inactive

What do the screens show for `COc1ccc([N+](=O)[O-])cc1NC(=O)Nc1cccc(Cl)c1`?
KCNQ2 block: inactive; KCNQ2 pot: inactive

How did CC1CN(C(=O)N2c3ccccc3Sc3ccccc32)CC(C)O1 (configuration not stated) do in these assays?
KCNQ2 block: -6.2; KCNQ2 pot: inactive

What do the screens show for `CC(C)(C)c1ccccc1N=Cc1ccc2ccccc2n1`?
KCNQ2 block: -6.4; KCNQ2 pot: inactive

Results for CCCNC(=O)C1CN(S(=O)(=O)c2ccc(C)cc2)c2ccccc2O1 (configuration not stated) ?
KCNQ2 block: inactive; KCNQ2 pot: inactive

Results for C=CCNC(=S)Nc1ccc(Cl)cc1F ?
KCNQ2 block: inactive; KCNQ2 pot: inactive

How did Cc1ccc(-n2c(=S)[nH]c3sc4c(c3c2=O)CCC4)cc1 do in these assays?
KCNQ2 block: inactive; KCNQ2 pot: inactive

How did C=CCN1C(=O)[C@@H]2Cc3c([nH]c4ccccc34)C(c3cc(OC)c(OC)c(OC)c3)N2C1=S (some centres not stated) do in these assays?
KCNQ2 block: -6.1; KCNQ2 pot: inactive

How did COc1ccc(CCNC(=O)c2ccccc2NC(=O)C2=C(C)OCCS2)cc1OC do in these assays?
KCNQ2 block: inactive

How did CC(C)(C)C(=O)N1CCC(O)(CS(=O)(=O)c2ccc(Cl)c(Cl)c2)CC1 do in these assays?
KCNQ2 block: inactive; KCNQ2 pot: inactive

Results for CN(c1ccc(S(=O)(=O)N2CCOCC2)cn1)C1CCCCC1 ?
KCNQ2 block: inactive

How did Cc1cc(C)nc(SC2c3cccc4cccc(c34)C2NS(=O)(=O)c2ccccc2)n1 (configuration not stated) do in these assays?
KCNQ2 block: -5.7; KCNQ2 pot: inactive

How did COCC1CCN(Cc2c(C(=O)N3CCN(C4CCCCC4)CC3)nc3ccccn23)C1 (configuration not stated) do in these assays?
KCNQ2 block: inactive

How did C/C=C/C(=O)OCC(=O)Nc1nc2ccc(C)cc2s1 do in these assays?
KCNQ2 block: inactive; KCNQ2 pot: inactive

Results for COCCN(C(=S)Nc1ccc(OC)cc1)C(C)c1cccs1 (configuration not stated) ?
KCNQ2 block: inactive; KCNQ2 pot: inactive

How did O=C(Nc1ccccc1N1CCCC1)c1ccccc1Cl do in these assays?
KCNQ2 block: -6.08; KCNQ2 pot: inactive

How did CC(Oc1ccc(Cl)cc1Cl)C(=O)NC(=S)N1CCc2ccccc21 (configuration not stated) do in these assays?
KCNQ2 block: inactive; KCNQ2 pot: 9.31

What do the screens show for `O=C(O)c1cc(-c2ccc3c(c2)OCO3)nc2ccccc12`?
KCNQ2 block: inactive; KCNQ2 pot: inactive

What do the screens show for `O=C(Nc1ccc(S(=O)(=O)N2CCCC2)cc1)c1ccc(OCC2CCCO2)cc1` (configuration not stated)?
KCNQ2 block: inactive

How did O=C(c1ccc2nc(N3CCOCC3)sc2c1)N1CCCC1 do in these assays?
KCNQ2 block: inactive; KCNQ2 pot: inactive

Results for COc1ccc(/C=N/N2CCN(C)CC2)cc1OC ?
KCNQ2 block: inactive; KCNQ2 pot: inactive

Results for Cc1ccc(C)c(NC(=O)c2cc(C)nc3ccccc23)c1 ?
KCNQ2 block: -5.9; KCNQ2 pot: inactive

How did Cc1nn(C(C)C(=O)NCCCN(Cc2ccccc2)C(C)C)c(=O)c2c1sc1ccccc12 (configuration not stated) do in these assays?
KCNQ2 block: inactive; KCNQ2 pot: inactive

How did CN1CCN(S(=O)(=O)c2cccc(C(=O)Nc3cc(Cl)ccc3N3CCOCC3)c2)CC1 do in these assays?
KCNQ2 block: -7.5; KCNQ2 pot: inactive

What do the screens show for `Cc1ccccc1/C=C1\CCCc2ccccc2C1=O`?
KCNQ2 block: inactive

How did CSCCC(NC(=O)c1ccccc1Cl)C(=O)N1CCN(C(c2ccccc2)c2ccccc2)CC1 (configuration not stated) do in these assays?
KCNQ2 block: -7.2; KCNQ2 pot: inactive

Results for COCCCNC(=O)c1c(-c2ccccc2)noc1C ?
KCNQ2 block: inactive; KCNQ2 pot: inactive

Compound activity from PubChem BioAssay.
